# Data published in the supplement of paper PMC4840960.
# Key:
# [1] = tested on: E18 rat cortical neuron-glia co-culture; test: fiber score / MBP score (myelination specific beyond OL differentiation) (ratio); higher = more myelination-specific MBP alignment; settings: treatment time: 8 days (DIV5-DIV13)
# Procedure, shortened: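 Library compounds were applied at 1 or 5 µM in myelination medium, DIV5 to DIV13, to primary E18 rat cortical co-cultures grown at 20,000 cells/well in 96-well plates. After 4 % paraformaldehyde fixation and MBP/Olig2/DAPI immunostaining, four 10X fields per well in duplicate wells were scored. Each value is continuous MBP fiber length per Olig2+ nucleus divided by thresholded MBP area × intensity per Olig2+ nucleus.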
# [2] = tested on: E18 rat cortical neuron-glia co-culture; test: myelination (MBP fiber length per Olig2+ nucleus), % of 1 µM DAPT response (DMSO = 0) (% of DAPT); higher = more myelination, active = 50 or more; settings: treatment time: 8 days (DIV5-DIV13)
# Procedure, shortened: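 Library compounds at 1 or 5 µM in myelination medium were applied from DIV5 to DIV13 to papain-dissociated E18 rat cortical co-cultures seeded at 20,000 cells/well on poly-d-lysine/laminin 96-well plates. Fixed cells (4 % paraformaldehyde) were immunostained for MBP and Olig2 with DAPI, and four 10X fields were analysed in each duplicate well. Continuous straight MBP fiber length per Olig2+ nucleus was set to 0 for 0.1 % DMSO and to 100 for a 1 µM positive control.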
SMILES,fiber score / MBP score ([1]; 1 µM),fiber score / MBP score ([1]; 5 µM),myelination ([2]; 1 µM),myelination ([2]; 5 µM)
Cc1c(OCC(F)(F)F)ccnc1C[S+]([O-])c1nc2ccccc2[nH]1 (configuration not stated) [Lansoprazole],0.767,1.37,-17.3 (inactive),65.6
COc1c2occc2cc2ccc(=O)oc12 [Methoxsalen],0.488,0.29,-11.8 (inactive),-16.1 (inactive)
CC(=O)[C@H]1CC[C@H]2[C@@H]3CCC4=CC(=O)CC[C@]4(C)[C@H]3CC[C@]12C [Progesterone],0.688,0.552,-31.5 (inactive),-38.4 (inactive)
Cc1ccc(N(CC2=NCCN2)c2cccc(O)c2)cc1 [Phentolamine],0.701,0.56,-21.8 (inactive),-26.1 (inactive)
CC(C)/N=c1\cc2n(-c3ccc(Cl)cc3)c3ccccc3nc-2cc1Nc1ccc(Cl)cc1 [Clofazimine],0.742,0.962,-9.19 (inactive),-8.06 (inactive)
O=C1Nc2ccc(Cl)cc2[C@@](C#CC2CC2)(C(F)(F)F)O1 [Efavirenz],0.744,0.712,-8.9 (inactive),11.1 (inactive)
COc1ccnc(C[S+]([O-])c2nc3cc(OC(F)F)ccc3[nH]2)c1OC (configuration not stated) [Pantoprazole],0.86,0.933,-9.58 (inactive),1.97 (inactive)
c1cnc(N2CCN(Cc3ccc4c(c3)OCO4)CC2)nc1 [Piribedil],0.774,0.712,-24.5 (inactive),-35.6 (inactive)
Cc1c(O)cccc1C(=O)N[C@@H](CSc1ccccc1)[C@H](O)CN1C[C@H]2CCCC[C@H]2C[C@H]1C(=O)NC(C)(C)C [Nelfinavir],0.779,0.634,-42.1 (inactive),-44.3 (inactive)
CO/N=C(\C(=O)N[C@@H]1C(=O)N2C(C(=O)O)=C(COC(N)=O)CS[C@H]12)c1ccco1 [Cefuroxime],0.749,0.663,-44.2 (inactive),-51.7 (inactive)
CC(C)[C@H](N)C(=O)OCCOCn1cnc2c(=O)nc(N)[nH]c21 [Valaciclovir],0.731,0.774,-21.7 (inactive),-19 (inactive)
CO/N=C(\C(=O)N[C@@H]1C(=O)N2C(C(=O)O)=C(COC(C)=O)CS[C@H]12)c1csc(N)n1 [Cefotaxime],0.651,0.671,-9.49 (inactive),-10.3 (inactive)
CN1[C@@H](CC(=O)c2ccccc2)CCC[C@H]1C[C@H](O)c1ccccc1 [Lobeline],0.981,0.451,2.9 (inactive),-19.7 (inactive)
NC(N)=Nc1nc(CSCC/C(N)=N/S(N)(=O)=O)cs1 [Famotidine],0.875,0.752,-13.8 (inactive),-21.2 (inactive)
CC(=O)[C@@]1(O)CC[C@H]2[C@@H]3C[C@H](C)C4=CC(=O)C=C[C@]4(C)[C@@]3(F)[C@@H](O)C[C@@]21C [Fluorometholone],0.809,0.856,-5.67 (inactive),2.04 (inactive)
CCOC(=O)C1=C(C)NC(C)=C(C(=O)OC)C1c1cccc(Cl)c1Cl (configuration not stated) [Felodipine],1.27,0.858,20.4 (inactive),8.21 (inactive)
COCC1=C(C(=O)OC(C)OC(=O)OC(C)C)N2C(=O)[C@@H](NC(=O)/C(=N\OC)c3csc(N)n3)[C@H]2SC1 (some centres not stated) [Cefpodoxime proxetil],0.721,0.866,-20.2 (inactive),-4.97 (inactive)
CNCCCN1c2ccccc2CCc2ccccc21 [Desipramine],0.74,0.549,-14.9 (inactive),-13.3 (inactive)
Cc1ccc(C)c(OCCCC(C)(C)C(=O)O)c1 [Gemfibrozil],0.476,0.995,-13.7 (inactive),-7.17 (inactive)
CN1CCC(=C2c3ccccc3CC(=O)c3sccc32)CC1 [Ketotifen],1.03,0.58,-0.199 (inactive),-13.6 (inactive)
Cc1nc2ccccn2c(=O)c1CCN1CCC(C(=O)c2ccc(F)cc2)CC1 [Pirenperone],0.876,0.646,-7.44 (inactive),-11.5 (inactive)
COc1ccc2[nH]c([S+]([O-])Cc3ncc(C)c(OC)c3C)nc2c1 (configuration not stated) [Omeprazole],0.656,0.73,-8.06 (inactive),-4.44 (inactive)
CC(C)OC(=O)C(C)(C)Oc1ccc(C(=O)c2ccc(Cl)cc2)cc1 [Fenofibrate],0.901,0.661,-0.815 (inactive),21.8 (inactive)
